Out of some 350,000 compounds screened, about 31,000 (8.9%) were called active. Roughly 15% stayed inconclusive and do not appear here. What follows is part of a selection rich in actives, with near analogues and random picks from the rest. Unmarked numbers belong to inactive results. Calls come from the whole dose curve; as a rule, active = well fitted inhibition curve with a large enough effect; inconclusive = small, poorly fitted or top-dose-only effect; inactive = no such curve, though single readings can be large or run the other way.
% is set by controls: 0 for no effect and ±100 for the full control effect; potency is the fitted concentration of half-maximal effect.

Sequence of Histone-lysine N-methyltransferase EHMT2 (Homo sapiens) (Q96KQ7 913-1193 limits assumed): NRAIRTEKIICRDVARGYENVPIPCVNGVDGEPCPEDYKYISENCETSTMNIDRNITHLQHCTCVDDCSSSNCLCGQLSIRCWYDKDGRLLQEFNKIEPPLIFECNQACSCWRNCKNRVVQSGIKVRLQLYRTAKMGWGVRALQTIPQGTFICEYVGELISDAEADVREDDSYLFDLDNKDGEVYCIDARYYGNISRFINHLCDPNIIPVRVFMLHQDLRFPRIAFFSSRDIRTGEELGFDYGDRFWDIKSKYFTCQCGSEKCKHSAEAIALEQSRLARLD

The target of the assay is Histone-lysine N-methyltransferase EHMT2 (Homo sapiens) (UniProt Q96KQ7). The experiment in a line: qHTS Assay for Inhibitors of Histone Lysine Methyltransferase G9a. Note: nearly all actives have a fitted effect of over 75% in size. To be noted: G9a H3K9 monomethylation, AlphaScreen, 2 h; series mostly up to 59 µM; activity, negative = inhibition: at the top concentration. In outline:
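Compounds were preincubated with 20 nM G9a for 15 min, after which biotinylated H3K9 peptide (500 nM) and SAM (20 uM) started a 2 h room-temperature reaction. Monomethylated product was quantified by antibody-based AlphaScreen chemiluminescence.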
As for `O=C(NCc1ccc2c(c1)CCN2C(=O)c1ccccc1)Nc1cc(F)ccc1F`, the “activity, negative = inhibition” value was -15.2%.
`O=C(Cn1nc([N+](=O)[O-])nc1Br)NC1CCCCC1`: the “activity, negative = inhibition” value is -0.489% [at 102 µM].
On to `Cc1cc(C)c(NC(=O)CS(=O)CC(=O)Nc2cccnc2)c(C)c1` (centres undefined), for which the activity, negative = inhibition is -1.56% [at 102 µM].
On to `CN1CCN(CC(=O)Nc2sc3c(c2C#N)CCC(C(C)(C)C)C3)CC1` (centres undefined), for which the “activity, negative = inhibition” value was 2.75% [at 12.7 µM].
Take `CCCSc1ncc(Cl)c(C(=O)Nc2sc3c(c2C(=O)NCCOC)CCCC3)n1`: the “activity, negative = inhibition” value is -44.5%.
For the compound `Cc1ccc2nnn(Cc3cccc(C(C)(C)C)c3O)c2c1`, the “activity, negative = inhibition” value is 15.4% [at 2.33 µM].
For `OCCN1CCN(c2nnc(-c3ccccc3)c3ccccc23)CC1`, the “activity, negative = inhibition” value was -2.01% [at 102 µM].
For `NC1=NC(c2cc(F)cc(F)c2)n2c(nc3ccccc32)N1` (centres undefined), the “activity, negative = inhibition” value was -45.3%.
Turning to `Cc1ccc(-c2cnc(C3CC3)o2)cc1S(=O)(=O)Nc1cccc(C)c1C`, the “activity, negative = inhibition” value is -9.84% [at 12.7 µM].
Same read-out and setting: then `CCN(CC(=O)NCc1cccs1)C(=O)/C=C/c1ccc(C)cc1`, with 9.99% [at 12.7 µM].
Turning to `Cc1ccc(NC(=S)NCc2ccccc2Cl)c(C)c1`, the “activity, negative = inhibition” value is -2.23%.
For `CN(C(=O)CSc1nncc2ccccc12)C1CCCCC1`, the Potency was 50.1 µM (active).
As to `CN1c2ccc(Cl)cc2-c2nc(SCC(=O)Nc3cc(F)ccc3F)ncc2S1(=O)=O`, the “activity, negative = inhibition” value is 2.07%.
Consider `O=C(CC1Oc2ccccc2NC1=O)NCc1ccc(F)cc1` (centres undefined), for which the “activity, negative = inhibition” value is 28.9%.
Turning to `Cc1cccc(C(=O)NCCCN(C)CCCNC(=O)c2cccc(C)c2)c1`, the “activity, negative = inhibition” value is 10.2%.
`O=C(c1cc(COc2ccc(F)cc2F)on1)N1CCOCC1`: the activity, negative = inhibition was -7.8% [at 102 µM].
Still for that read-out and setting: the result for `Cc1ccc(S(=O)(=O)N2CCC(C(=O)NCC3CCCO3)CC2)cc1` (centres undefined) reads 5.26%; that for `CCc1nc2onc(C)c2c(=O)n1CC(=O)O`, 17.4%.
As for `COc1ccc(C(C)NC(=O)C23CC4CC(CC(C4)C2)C3)cc1` (centres undefined), the activity, negative = inhibition is 23.9% [at 102 µM].
For `COCCCn1c(SCC(=O)NC2CCCC2)nnc1-c1ccccc1`, the “activity, negative = inhibition” value is 23% [at 102 µM].
For `CCC(Sc1nnc(-c2ccc(OC)cc2)c(-c2ccc(OC)cc2)n1)C(=O)NC1CCCCC1` (centres undefined), the “activity, negative = inhibition” value is 6.11%.
For the compound `O=c1cc(CN2CCN(S(=O)(=O)/C=C/c3ccccc3)CC2)c2ccc(O)cc2o1`, the “activity, negative = inhibition” value was 9.01%.
For the compound `O=C(CN1CCSCC1)N/N=C/c1ccc(F)cc1F`, the Potency was 15.8 µM (active).
For `COc1ccc(CC(=O)Nc2sc(Cc3ccccc3)c(C)c2C(N)=O)cc1`, the “activity, negative = inhibition” value was -34.6% [at 102 µM].
Regarding `CCOc1ccccc1NC(=O)C1CCC(CNc2c(N3CCOCC3)c(=O)c2=O)CC1` (centres undefined), the activity, negative = inhibition is -5.96% [at 102 µM].
On to `Cc1ccc(CSCC2Nc3ccc(C(=O)N4CCN(c5ccc(F)cc5)CC4)cc3NC2=O)cc1` (centres undefined), for which the Potency was 2.24 µM (active).
In the case of `Cc1ccc(OCC(=O)Nc2ccc(S(=O)(=O)Nc3ccccn3)cc2)cc1`, the activity, negative = inhibition was -2.38% [at 102 µM].
As to `CN(CC(=O)Nc1ccc(Cl)cc1)C(=O)CNC(=O)c1ccc2ccccc2c1`, the “activity, negative = inhibition” value was 86.3% [at 102 µM].
As to `CCc1ccccc1NC(=O)c1ccc2nc(CCc3ccccc3)oc2c1`, the “activity, negative = inhibition” value is -8.22%.
Consider `O=C(CN1CCN(S(=O)(=O)c2ccc(F)cc2)CC1)NC1CC1`, for which the “activity, negative = inhibition” value is 6.21% [at 102 µM].
Consider `CCN(CC)CCn1c(=S)[nH]c2ncccc2c1=O`, for which the Potency is 15.8 µM (active).
For the compound `COc1ccc(C2C(=O)N(C3CCCCC3)CC(=O)N2Cc2ccccc2Cl)cc1OC` (centres undefined), the “activity, negative = inhibition” value is -2.55%.
The same measure, in the same setting: then `CN1CCN(c2ccc(NC(=O)c3ccccc3)cc2)CC1`, with -20.6% [at 102 µM]; and `CCOc1ccc(OCC)c(NC(=O)c2c(C)nn(-c3ccccc3)c2-n2cccc2)c1`, with -4.07%.
On the same count and under the same terms, the result for `O=C1Nc2c(Br)cc(Br)cc2C1(O)N1CCOCC1` (centres undefined) reads 5.27% [at 12.7 µM].
`CC(Sc1nnc(COc2ccccc2)n1-c1ccccc1)C(=O)O` (centres undefined): the “activity, negative = inhibition” value is 9.68% [at 0.501 µM].
Consider `Cc1cccc2sc(N(CCCN(C)C)C(=O)CCS(=O)(=O)c3ccccc3)nc12`, for which the Potency was 22.4 µM (active).
As for `Cc1cccc(-n2c(N)c(C(=O)N3CCN(C)CC3)sc2=S)c1`, the Potency is 8.91 µM (active).
In the case of `O=C(NC1CCCC1)c1cc(-c2ccccc2)on1`, the activity, negative = inhibition was 7.25% [at 102 µM].
For `Cc1ccc(Cn2c(C)c3cnn(CC(=O)NCc4ccccc4)c(=O)c3c2C)cc1`, the “activity, negative = inhibition” value was -9.83%.
Take `COc1ccc(-c2nc(Cn3c(=O)cc(C)c4c(C)nn(-c5ccccc5)c43)c(C)o2)cc1OC`: the “activity, negative = inhibition” value was 6.04%.
`COc1ccc(OCC(=O)NNC(=O)c2ccc(-c3ccccc3)cc2)cc1`: the Potency was 79.4 µM (active).
Consider `COCCN1C(=O)N[C@@H](c2ccccc2)C(C(=O)OC)=C1C`, for which the activity, negative = inhibition was -3.9% [at 102 µM].
On to `CC(C)(O)c1ccccc1CC[C@H](SCC1(CC(=O)O)CC1)c1cccc(/C=C/c2ccc3ccc(Cl)cc3n2)c1`, for which the activity, negative = inhibition is 1.82% [at 12.7 µM].
Still for that read-out and setting: then `Cc1ccc(NC(=S)N(CCCN2CCC(C)CC2)Cc2ccco2)cc1`, with -33.9% [at 102 µM].
`COc1ccccc1C(CNC(=O)c1ccc(C)c(S(=O)(=O)N2CCCCC2)c1)N(C)C` (centres undefined): the activity, negative = inhibition was 24.7% [at 12.7 µM].
`Cc1cc2n(n1)C(c1cc(C(C)(C)C)c(O)cc1O)Nc1ccccc1-2` (centres undefined): the “activity, negative = inhibition” value was -4.03%.
Consider `CCCC(=O)N1CCc2[nH]c3ccccc3c2C1`, for which the Potency was 39.8 µM (active).
With `O=C(NC(=S)Nc1ccccc1C(=O)O)c1ccc(-c2ccc(Br)cc2)o1`, the Potency is 22.4 µM (active).
As for `Cc1ccc(CC2CC(=O)N(c3ccc4c(c3)OCCO4)C2=O)cc1` (centres undefined), the “activity, negative = inhibition” value was 10.7% [at 102 µM].
As to `CCN(CC)S(=O)(=O)c1cc([N+](=O)[O-])ccc1NNC(=O)Nc1ccccc1`, the Potency was 15.8 µM (active).
With `COC(=O)c1nc(NC(=O)c2ccccc2)n[nH]1`, the “activity, negative = inhibition” value is -8.15% [at 12.7 µM].
Take `C=CCn1c(-c2ccccc2OCC)n[nH]c1=S`: the Potency was 7.08 µM (active).
`CC(C)CNC(=O)COC(=O)/C=C/c1ccco1`: the “activity, negative = inhibition” value is 20%.
Take `C[n+]1cc(-c2ccccc2)oc1-c1ccccc1`: the Potency was 50.1 µM (active).
For the compound `O=C(NC(c1ccccc1)c1ccccc1)N1CCN(CCO)CC1`, the “activity, negative = inhibition” value was -4.95%.
As to `Cc1ccc(OCCSc2nc(-c3cccs3)nc3cc(=O)[nH]n23)cc1Cl`, the “activity, negative = inhibition” value was 13%.
In the case of `O=C(Nc1c2c(nn1-c1ccc(F)cc1)CS(=O)C2)C12CC3CC(CC(C3)C1)C2` (centres undefined), the activity, negative = inhibition is -7.51% [at 102 µM].
On to `CCOC(=O)c1c(C)n(S(=O)(=O)c2ccc(C)cc2C)c2ccc(NS(=O)(=O)c3ccc(C)cc3C)cc12`, for which the “activity, negative = inhibition” value was -48.6%.
